# Measurements: PubChem BioAssay AID361 (National Center for Advancing Translational Sciences (NCATS), 2006)
# About 600 (1.2%) of roughly 51,000 compounds were called active. Inconclusive results (about 2%) are left out. The sample holds actives, similar compounds and a random draw of the others, so the mix is not that of the screen. Rule as the data show it: active = potency below about 11 µM; inconclusive = mostly about 12 µM to 25 µM; inactive = weaker than that;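 the screen sought inhibitors and activators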.
# System: pyruvate kinase (Bacillus stearothermophilus)
# Assay: Pyruvate Kinase
# Settings: purified pyruvate kinase, luminescence ATP production; ribose 5-phosphate activator present at AC10
# Description: Pyruvate kinase (partially purified from Bacillus stearothermophilus) was assayed for its ability to generate ATP from ADP using phosphoenolpyruvate (PEP) as a substrate. ATP generation was detected in a coupled reaction by luciferase-mediated luminescence, an ATP-dependent process. Pyruvate kinase substrates, PEP and ADP, were present in the assay at Km and […]-fold below Km respectively. The enzyme was assayed at an intermediate level of activity to screen for inhibitors and activators. In addition, ribose 5 phosphate, a positive modulator of pyruvate kinase, was included in the assay at AC10 in order to identify possible potentiators.
# NCGC Assay Protocol Summary:
# Three uL of substrate mix (final concentration, 50 mM imidazole pH 7.2, 50 mM KCl, 7 mM MgCl2, 2 mM PEP, 0.1 mM ADP, 0.7 nM ribose 5 phosphate, 0.01% Tween 20, 0.05% BSA) was dispensed into 1536 well plates. 23 nL of compound were delivered by a pin tool and 1 uL of enzyme mix (final concentration, 10 nM pyruvate kinase, 50 mM imidazole pH 7.2, 0.05% BSA) was added. After centrifugation at 1000 rpm for less than a minute, plates were incubated at room temperature for 2 hours. Three uL of detection and kinase stop mix (PKLight, Cambrex) was added, the plates centrifuged, and luminescence read by a ViewLux (Perkin Elmer) at 5 second exposure/plate. Data were normalized to the controls for AC100 stimulation (5 uM ribose 5 phosphate) and to AC100 inhibition (110 uM luteolin).
# Potency is read from the fitted curve at half-maximal effect.
row,Compound,Potency
1,COCCCNC(=O)CSc1nc2ccc(N3CCOCC3)cc2c(=O)n1CCc1ccccc1,> 57 µM (inactive)
2,Cc1noc(C)c1C(=O)OCC(=O)/C=C1\N(C)c2ccccc2C1(C)C,> 57 µM (inactive)
3,COc1ccc2oc(C)c(NC(C)=O)c2c1,> 57 µM (inactive)
4,O=C(Nc1ccc(Cl)cn1)c1cnn2cccnc12,8.73 µM (active)
5,CC(C)OC(=O)C(C#N)c1nc2ccccc2nc1N1CCN(Cc2ccc3c(c2)OCO3)CC1 (stereo unspecified),> 25.6 µM (inactive)
6,Cc1ccc(-c2c3c(=O)n(C)c(=O)n(C)c3cn2-c2ccccc2O)cc1,> 57 µM (inactive)
7,Cc1nn2c3cc(N4CCOCC4)ccc3nc2c2ccccc12,2.65 µM (active)
8,COc1ccc(-c2cc3n(n2)CCc2nc4ccccc4n2-3)cc1,1.66 µM (active)
9,C=CCn1c(=S)[nH]c2nc3c(cc2c1=O)COC(C)(C)C3,> 25.6 µM (inactive)
10,CCOC(=O)N1CCN(CC(=O)c2c(C)[nH]c3ccccc23)CC1,> 57 µM (inactive)
11,FC(F)(F)c1nnc2sc(-c3ccco3)nn12,> 57 µM (inactive)
12,COc1ccc(N(Cc2cc3cc(OC)ccc3[nH]c2=O)S(C)(=O)=O)cc1,7.73 µM (active)
13,Cc1cc(C)nc(N2CCN(c3ncnc4c3oc3ccccc34)CC2)n1,> 57 µM (inactive)
14,COc1cccc(N2CC(C(=O)Nc3c(C)cccc3C)CC2=O)c1 (stereo unspecified),> 57 µM (inactive)
15,COC(=O)CNC(=O)c1ccc2c(c1)S(=O)(=O)c1ccccc1C2=O,> 57 µM (inactive)
16,O=C(c1cccc2ccccc12)N1CCN(c2ccccc2F)CC1,26 µM (inactive)
17,Cc1nnc(SCC(N)=O)n1CC1CCCO1 (stereo unspecified),> 57 µM (inactive)
18,O=C1Nc2c(Br)cc(Br)cc2C1(O)N1CCOCC1 (stereo unspecified),8.12 µM (active)
19,CCCCOc1ccc(C(C)(O)CCN2CCOCC2)cc1 (stereo unspecified),> 57 µM (inactive)
20,O=c1[nH]c(=O)n(Cc2ccco2)c2c1C(C(F)(F)F)(C(F)(F)F)N=C(c1ccco1)N2,> 25.6 µM (inactive)
21,COc1ccccc1Cc1nc(-c2ccc(C)cc2)no1,> 57 µM (inactive)
22,Cc1nnc(NC2=NCCCCC2)o1,> 57 µM (inactive)

row,Compound,Potency
1,CCN(CC)c1ccc2oc(=O)c(C)nc2c1,> 57 µM (inactive)
2,CC(C)(C)NC(=O)C(c1ccco1)N(Cc1ccc2c(c1)OCO2)C(=O)Cn1nnc2ccccc21 (stereo unspecified),> 57 µM (inactive)
3,N#Cc1nc(Cc2ccccc2)oc1NCCc1ccccc1,> 57 µM (inactive)
4,O=C(Nc1ccc(Oc2ccccc2)cc1)c1ccco1,51.8 µM (inactive)
5,CCC12CN3CC(CC)(CN(C1)C31C(=O)N(C)c3ccc(C)cc31)C2=O (stereo unspecified),> 57 µM (inactive)
6,CSc1ccc(Cl)c(C(=O)OCC(=O)N2CC(C)OC(C)C2)c1 (stereo unspecified),> 57 µM (inactive)
7,COc1ccc2oc(=O)c(C(=O)O)cc2c1,> 57 µM (inactive)
8,CN1CCN(c2ccc(NC(=O)COc3ccc(Cl)cc3Cl)cc2)CC1,> 57 µM (inactive)
9,CC(=O)c1cc2c(cc1N)OCO2,> 57 µM (inactive)
10,O=C(Nn1cc(C(=O)N2CCN(c3ccccc3F)CC2)c2ccccc2c1=O)c1cnccn1,> 57 µM (inactive)
11,N#Cc1nc(COc2ccc(-c3ccccc3)cc2)oc1NCc1cccnc1,> 57 µM (inactive)
12,COC(=O)c1sc(NC(=O)c2ccc(OC)cc2OC)nc1C,0.093 µM (active)
13,CNC(=O)C1CC(=O)N(Cc2ccc3c(c2)OCO3)C(=Nc2ccc(F)cc2)S1 (stereo unspecified),> 57 µM (inactive)
14,O=S(=O)(N1CCOCC1)N1CCN(c2ccccc2F)CC1,> 57 µM (inactive)
15,CC(NCCO)C(=O)C12CC3CC(CC(C3)C1)C2 (stereo unspecified),> 57 µM (inactive)
16,CCn1c(=N)n(CC(=O)c2cccc(OC)c2)c2ccccc21,38.1 µM (inactive)
17,O=C(Nc1ncccn1)c1cccs1,> 57 µM (inactive)
18,O=C(NCc1ccccn1)c1cc2ccccc2oc1=O,> 57 µM (inactive)
19,COc1cccc(NC(=O)c2ccccc2SC)c1,> 57 µM (inactive)
20,CC(C)C(=O)N1CCN(CCN=CC2=C(O)CC(c3ccco3)CC2=O)CC1 (stereo unspecified),> 57 µM (inactive)
21,Fc1ccc(-c2nnc3sc(-c4ccc5c(c4)OCO5)nn23)cc1,> 57 µM (inactive)
22,O=C(c1cccs1)N1CCC(c2nc3ccccc3s2)CC1,> 57 µM (inactive)

row,Compound,Potency
1,CCOc1cc(-c2nc3cc(C)ccn3c2NCC2CCCO2)ccc1O (stereo unspecified),> 57 µM (inactive)
2,Cc1nc(NCc2ccccc2)c(C(N)=O)c2c1COC(C)(C)C2,> 25.6 µM (inactive)
3,Cc1ccsc1C(=O)OCC(=O)c1cc(C)n(CC2CCCO2)c1C (stereo unspecified),0.617 µM (active)
4,CCOC(=O)CSC1=C(C#N)C(c2ccco2)C(C(=O)OCc2ccccc2)=C(C)N1 (stereo unspecified),> 57 µM (inactive)
5,COc1cccc(N(CC(=O)NC2CCCC2)C(=O)Cn2nnc(-c3ccc(C)cc3)n2)c1,> 57 µM (inactive)
6,CCCc1cc(=O)oc2c(C)c(O)c(CN3CCCCC3)cc12,> 25.6 µM (inactive)
7,CCOC(=O)c1sc(NC(=O)c2cc(S(=O)(=O)N3CCOCC3)ccc2C)nc1C,> 57 µM (inactive)
8,COCC(C)n1c(SCc2ccc(C(=O)OC)o2)nc2ccccc2c1=O (stereo unspecified),> 57 µM (inactive)
9,O=c1c(F)cn(C2CCCO2)c(=O)n1Cc1ccccc1Cl (stereo unspecified),> 25.6 µM (inactive)
10,CCCCC(=O)N(c1ccc(OC)cc1)C1C=CS(=O)(=O)C1 (stereo unspecified),> 57 µM (inactive)
11,O=C(NCc1ccco1)c1ccc(CS(=O)(=O)Cc2ccc(F)cc2)o1,> 57 µM (inactive)
12,CC1Cn2c(nnc2-c2cccs2)S1 (stereo unspecified),> 57 µM (inactive)
13,Cc1nc(SCC(=O)Nc2cc(C)on2)c2c(C)c(C)sc2n1,> 57 µM (inactive)
14,COc1ccc2[nH]c(=O)c(-c3noc(-c4ccc(F)cc4)n3)cc2c1,> 57 µM (inactive)
15,Cc1nn(CC(=O)Nc2ccc3c(c2)nc(CN2CCCCC2)n3C)c(=O)c2ccccc12,> 57 µM (inactive)
16,Cn1c(=O)c(=O)n(C)c2cc(S(=O)(=O)NCCc3ccccc3)ccc21,> 57 µM (inactive)
17,Cc1noc(NS(=O)(=O)c2ccc(NC(=O)C34CCC(CC3)C4)cc2)c1C,> 57 µM (inactive)
18,CN(CCc1ccccn1)S(=O)(=O)c1ccc2c3c(cccc13)C(=O)N2,> 57 µM (inactive)
19,CCN(CC)S(=O)(=O)c1cccc(C(=O)NCC(=O)OCC(=O)NCc2ccccc2)c1,> 57 µM (inactive)
20,O=C(CSc1nnc(-c2cccs2)n1-c1ccccc1)N1CCN(C(=O)c2ccco2)CC1,> 57 µM (inactive)
21,CC(C)(C)NC(=O)NC(=O)COC(=O)Cn1c(C(F)(F)F)nc2ccccc21,> 57 µM (inactive)
22,COc1ccc(-c2nc(-c3ccccc3)no2)c(OC)c1,0.55 µM (active)

row,Compound,Potency
1,C=CCn1c(COc2ccccc2)nnc1SCC(=O)NCC(=O)OCC,> 57 µM (inactive)
2,COc1cc(OC)cc(C(=O)Nc2ccc(-c3nc4ccccc4o3)c(O)c2)c1,> 57 µM (inactive)
3,COc1ccccc1N=C1SC(C)CN1C(=O)C1CCC1 (stereo unspecified),> 57 µM (inactive)
4,CC(C)n1c(SCC(=O)Nc2ccccc2N2CCCCC2)nc2c1c(=O)n(C)c(=O)n2C,> 57 µM (inactive)
5,CC(C)c1nc(-c2ccccn2)no1,> 57 µM (inactive)
6,C=CCn1c(C)cc(C(=O)CN2C(=O)c3ccccc3C2=O)c1C,5.37 µM (active)
7,CCc1cc2c(=O)c(-c3ccon3)c(N)oc2cc1OC,4.26 µM (active)
8,N#CC1=C(N)C(C#N)(C#N)[C@H](c2ccsc2)[C@H]2COCC=C12,> 57 µM (inactive)
9,CC(C(=O)N1CCOCC1)N1c2cccc3cccc(c23)S1(=O)=O (stereo unspecified),1.8 µM (active)
10,CCN(CC)C(=O)CSc1nnc(-c2ccc(S(=O)(=O)NCc3ccccc3Cl)cc2)o1,> 57 µM (inactive)
11,O=C(CC1Nc2ccccc2NC1=O)Nc1ccccc1 (stereo unspecified),> 11.4 µM (inactive)
12,Cc1ccc2cccc(S(=O)(=O)N3CCN(c4ccccc4F)CC3)c2n1,6.92 µM (active)
13,COC(=O)C(CC(=O)Nc1cc(C)ccc1C)Nc1ccccc1OC (stereo unspecified),> 57 µM (inactive)
14,COc1ccccc1NC(=O)C1=C(C)NC2=C(C(=O)CCC2)C1c1ccc(C)o1 (stereo unspecified),> 57 µM (inactive)
15,CC1CCCCN1CC(=O)NCc1ccc2c(c1)OCO2 (stereo unspecified),> 57 µM (inactive)
16,NC(=O)COc1ccc2c3c(c(=O)oc2c1)CCCCC3,> 57 µM (inactive)
17,CN(c1nc2ccccc2n2c(-c3ccco3)nnc12)S(=O)(=O)c1ccccc1,> 57 µM (inactive)
18,Fc1ccccc1OCCCCn1cncn1,> 57 µM (inactive)
19,O=C(Oc1ccc(-c2nc(-c3ccccn3)no2)cc1)c1ccccc1,6.85 µM (active)
20,CCN(CC)S(=O)(=O)c1ccc2nc(CSc3nnnn3-c3ccc(O)cc3)[nH]c2c1,> 57 µM (inactive)
21,CCCCNc1nc2ccccc2nc1NS(=O)(=O)c1cccs1,> 57 µM (inactive)
22,Cc1c(C(=O)CN2CCOCC2)[nH]c2ccccc12,> 57 µM (inactive)

row,Compound,Potency
1,COc1ccccc1CNCc1cccs1,> 57 µM (inactive)
2,Cc1cccc(N2CCN(C(=O)c3cc4c(=O)[nH]c5ccccc5c4n3C)CC2)c1C,> 11.4 µM (inactive)
3,Cc1cc(=O)oc(C)c1C(=O)Nc1cnc2ccccc2c1,> 57 µM (inactive)
4,CCOC(=O)C1CCN(C(=O)c2oc3ccc(S(=O)(=O)N4CCCCCC4)cc3c2C)CC1,> 57 µM (inactive)
5,CC(C)(O)C#Cc1ccc(C(=O)N2CCC(C(N)=O)(N3CCCCC3)CC2)cc1,> 57 µM (inactive)
6,CCOC(=O)C1CCN(c2ncnc3c2oc2ccc(Br)cc23)CC1,10.6 µM (active)
7,Cn1c(C(=O)NCCN2CCc3ccccc3C2)cc2c(=O)[nH]c3ccccc3c21,9.21 µM (active)
8,CCC(=O)N(Cc1cc2cc(OC)ccc2[nH]c1=O)c1ccccc1C,> 57 µM (inactive)
9,Cc1ccc(Cc2nc(-c3cccc(C)c3)no2)cc1,> 57 µM (inactive)
10,COc1ccc(CC(=O)n2nc(-c3cccnc3)nc2N)cc1,> 57 µM (inactive)
11,CN(C)CCCNc1c2c(c(C#N)c3nc4ccccc4n13)CCC2,> 57 µM (inactive)
12,COC(=O)c1ccc2c(c1)S(=O)(=O)NC(=NCCCN1CCOCC1)S2,> 57 µM (inactive)
13,Fc1ccc2[nH]c3c(N4CCN(Cc5ccc6c(c5)OCO6)CC4)ncnc3c2c1,> 25.6 µM (inactive)
14,CCC(=O)Nc1ccc(C(=O)Nc2ccc3c(c2)C(=O)N(CC2CCCO2)C3=O)cc1 (stereo unspecified),> 57 µM (inactive)
15,Fc1ccc2nc(N3CCCCC3)sc2c1,41.1 µM (inactive)
16,Cc1cccc(-n2ncc3c(N4CCc5ccccc54)ncnc32)c1,> 57 µM (inactive)
17,COC(=O)c1ccc2c(=O)n(CC3CCCO3)c(=S)[nH]c2c1 (stereo unspecified),> 57 µM (inactive)
18,CCC(C)NC(=O)N[C@@H](CCSC)C(=O)O (stereo partly specified),> 57 µM (inactive)
